Reference: PubChem BioAssay AID932 (The Scripps Research Institute Molecular Screening Center, 2007)
Among all 200,000 compounds or so, about 5,100 (2.5%) were called active.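 Rule for the calls: active = activation above the screen-wide mean activation plus 3 SD (cut at about 130% in these data); inactive = the rest.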 Only a selection was taken, and actives are over-represented in it overall.

Test: potentiators of IFN-gamma driven STAT1 reporter – cell-based, HTS, luciferase reporter, primary screen (AID 932);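 note: raw ratio to IFN-gamma control signal so 100% means no change and 0% no light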
Details: NIH 3T3 STAT1-luciferase reporter, luminescence, at 5.5 µM, hits give high values, 100% = IFN-gamma alone, no compound

| Compound | activation (% of control) |
| --- | --- |
| CCN(c1ccc(NC(=O)COC(=O)CCc2nc3ccccc3n2-c2ccccc2)cc1)C(C)C | 99.5% (inactive) |
| Cc1nc2ccc(NC(=O)C(F)(F)F)cc2o1 | 95.8% (inactive) |
| Cc1c(C(=O)NCc2ccccc2)cnn1-c1ccccc1 | 101% (inactive) |
| Fc1ccc2nc(Nc3nc4c(s3)CCCC4)sc2c1 | 162% (active) |
| N/C(=N\OC(=O)Cc1ccc([N+](=O)[O-])cc1)c1ccccn1 | 139% (active) |
| COc1ccc(N2CCN(C(=S)Nc3ccc(S(N)(=O)=O)cc3)CC2)cc1 | 89.8% (inactive) |
| N/C(=N\OC(=O)c1ccc2c(c1)OCO2)c1ccc(Br)cc1 | 144% (active) |
| CC(Oc1ccccc1F)C(=O)NN (stereo unspecified) | 98% (inactive) |
| COc1ccc(-c2noc(-c3cccc(OC)c3OC)n2)cc1OC | 144% (active) |
| O=C1Nc2cc(Cl)c(Cl)cc2N(O)N1c1ccccc1Cl | 82.7% (inactive) |
| O=C(/C=C\NCC(=O)c1ccccc1)c1ccccc1 | 104% (inactive) |
| Cc1ccc(NC(=O)CC2S/C(=N/N=C3\CCCc4ccccc43)NC2=O)cc1 (stereo unspecified) | 107% (inactive) |
| COc1cc(OC)cc(-c2nnc(SCC(=O)Nc3ccc(C(=O)O)cc3)s2)c1 | 92.8% (inactive) |
| COc1ccc(CCNC(=O)c2ccc(CS(=O)(=O)c3ccc(Br)cc3)o2)cc1OC | 84.6% (inactive) |
| COc1ccc(C2Nc3ccccc3C(=O)N2c2ccc(F)cc2)cc1Cn1nnc2ccccc21 (stereo unspecified) | 103% (inactive) |
| COc1ccccc1-c1cc(C(=O)NCCCn2ccnc2)no1 | 112% (inactive) |
| O=C(CSc1nnc2ccccn12)c1ccccc1 | 123% (inactive) |
| CCC(=O)N1c2ccc(S(=O)(=O)CCC(=O)N3CCN(c4ccccc4)CC3)cc2CC1C (stereo unspecified) | 101% (inactive) |
| Cc1ccc(-c2cn3cc(C)ccc3n2)cc1 | 12.9% (inactive) |
| Cc1noc(C)c1CCC(=O)O | 95.1% (inactive) |
| N=c1c2c(-c3ccccc3)c(-c3ccccc3)n(Cc3ccccc3)c2ncn1CCCO | 102% (inactive) |
| CC(=O)Nc1cccc(-c2csc(Nc3cccc(C)n3)n2)c1 | 175% (active) |
| CCOc1ccc(/C=N/Nc2nncc(-c3ccccc3)n2)cc1OC | 107% (inactive) |
| Cc1oc2cc([N+](=O)[O-])c(O)c([N+](=O)[O-])c2c1C(=O)c1ccc(Br)cc1 | 94% (inactive) |
| CCOC(=O)NC(=O)C(=CNc1cccc(OC)c1)C(=O)NC(=O)OCC | 93.9% (inactive) |
| CS(=O)(=O)c1sc2nc(-c3ccccc3)cc(-c3ccccc3)c2c1N | 104% (inactive) |

| Compound | activation (% of control) |
| --- | --- |
| COc1cc(SC)ccc1C(=O)Nc1cc(C)ccn1 | 102% (inactive) |
| NS(=O)(=O)c1ccc(CCNC(=O)CCCn2c(SCC(=O)N3CCCC3)nc3ccsc3c2=O)cc1 | 99.5% (inactive) |
| O=C(Nc1ccc(Cl)cn1)Nc1cccs1 | 123% (inactive) |
| COc1ccc(-c2nn3c(-c4ccccc4)nnc3s2)cc1OC | 114% (inactive) |
| CC(NC(=O)COC(=O)c1ccc2c(c1)OCO2)c1ccccc1 (stereo unspecified) | 102% (inactive) |
| Cc1nn(Cc2ccc(Cl)cc2)c(Cl)c1/C=N/NC(=O)c1cccnc1 | 94.4% (inactive) |
| Cc1ccc2sc(NNC(=O)c3ccc4c(c3)OCCO4)nc2c1C | 104% (inactive) |
| Cc1ccc(-n2cc3ccc([N+](=O)[O-])cc3n2)cc1 | 123% (inactive) |
| CC(=O)c1cnc(SCC(=O)O)nc1C | 108% (inactive) |
| O=C(Nc1ccccc1)OCc1cc(-c2ccc(Cl)cc2)on1 | 95.6% (inactive) |
| Clc1ccc(-c2ncc3ccccn23)c(Cl)c1 | 112% (inactive) |
| O=C(Nc1ccn(Cc2ccccc2)n1)c1n[nH]c([N+](=O)[O-])c1Cl | 121% (inactive) |
| CCN1CCN(C(C(=O)NC2CCCC2)c2cc3c(cc2[N+](=O)[O-])OCO3)CC1 (stereo unspecified) | 107% (inactive) |
| Cc1n[nH]c(=S)n1/N=C/c1ccc(Br)o1 | 104% (inactive) |
| Cc1cc(Cl)ccc1OCc1nc(-c2ccncc2)no1 | 151% (active) |
| COCC(=O)N=Nc1c(O)[nH]c2ccccc12 | 110% (inactive) |
| CN(C(=O)CSc1nnnn1-c1ccccc1)C1CCCCC1 | 103% (inactive) |
| N=C1C(=O)OCC1c1ccccc1NC(=O)CN1CCCCC1 (stereo unspecified) | 86.4% (inactive) |
| CN(CCOc1ccc(Br)cc1)CC(=O)Nc1cccc(S(=O)(=O)NC2=NCCC2)c1 | 97.5% (inactive) |
| Cn1c(CNC(=O)c2ccccc2F)nnc1SCc1ccc(F)cc1 | 103% (inactive) |
| O=C(NC1=NCCS1)c1ccc(Cl)s1 | 141% (active) |
| COc1cccc(C(=O)Nc2ccc(N3CCCC3)cc2)c1 | 127% (inactive) |
| COc1cc(NC(=O)c2ccc3c(c2)OCO3)ccc1NC(=O)c1cccs1 | 101% (inactive) |
| Cc1cccc(/C(N)=N/OC(=O)c2ccccc2Cl)c1 | 138% (active) |
| O=C(Nc1ccccc1)c1ccc2nsnc2c1 | 113% (inactive) |
| CC(=O)c1c(C)[nH]c(C(=O)OCC(=O)NCCC(C)C)c1C | 86.3% (inactive) |

| Compound | activation (% of control) |
| --- | --- |
| COc1cc(-c2cc(C(=O)OCC(=O)Nc3ccc4c(c3)OCO4)c3ccccc3n2)cc(OC)c1OC | 91.2% (inactive) |
| CN(C)c1ccnc2sc(C(=O)c3ccccc3)c(N)c12 | 153% (active) |
| CC(C)n1c(=O)[nH]c2cc(C(=O)Nc3ccccc3)ccc21 | 128% (inactive) |
| CCS(=O)(=O)n1nc(-c2ccccc2)nc1SCc1ccccc1 | 130% (active) |
| Cc1ccccc1NC(=O)NNC(=O)OC(C)(C)C | 103% (inactive) |
| O=C(CCc1nc2ccccc2c(=O)[nH]1)OCC(=O)c1cccc(Cl)c1 | 93.7% (inactive) |
| Cc1cccc(C(=O)c2cccc(C)c2)c1 | 103% (inactive) |
| CC(C)(C)C(=O)c1cnc(Nc2ccccc2)s1 | 156% (active) |
| CCCC(=O)Nc1cccc(-c2cn3ccsc3n2)c1 | 108% (inactive) |
| CC(=O)NS(=O)(=O)c1ccc(NC(=O)C2C3C=CC(C3)C2C(=O)O)cc1 (stereo unspecified) | 99.5% (inactive) |
| CCOC(=O)c1c(NC(=S)NC(=O)/C=C/c2cccs2)sc(C)c1C | 105% (inactive) |
| O=C(Nc1cccc(CCc2ccccn2)c1)c1ccc(Cl)cc1 | 96.1% (inactive) |
| COc1ccc(N=Cc2c(O)[nH]c3ccccc23)cc1OC | 145% (active) |
| Cn1c(=O)n(Cc2ccco2)c(=N)c2c3c(sc21)CCCC3 | 103% (inactive) |
| COc1ccc(/C=C/C(=O)N2CCCC2)cc1OC | 84.7% (inactive) |
| CCOC(=O)C1CCCN(C(=O)COc2ccc(N(C)S(=O)(=O)c3ccc(C)cc3)cc2)C1 (stereo unspecified) | 102% (inactive) |
| O=C(/C=C/c1ccc(Cl)cc1)Nc1ccc(S(=O)(=O)Nc2ncccn2)cc1 | 107% (inactive) |
| COc1ccc(-n2cc(CN(C)Cc3n[nH]c(=O)[nH]3)c(-c3cccc(F)c3)n2)cc1 | 104% (inactive) |
| CCN(CCn1cccn1)C(=O)CC1C(=O)NCCN1Cc1cccc(OC)c1OC (stereo unspecified) | 96.3% (inactive) |
| COCCCNC(=S)N1CCCC(c2nc3cc(C)c(C)cc3[nH]2)C1 (stereo unspecified) | 140% (active) |
| Cc1nnc(CN(C)Cc2cn[nH]c2-c2ccc(-c3ccccc3)cc2)o1 | 114% (inactive) |
| COc1ccc(-c2csc(NC(=O)COC(=O)Cc3ccc(Cl)cc3Cl)n2)cc1 | 112% (inactive) |
| Cc1ccc(C(=O)COc2cccc(NC(=O)c3ccco3)c2)cc1 | 93.6% (inactive) |
| CC(C)(C)c1csc(NC2=NS(=O)(=O)c3ccccc32)n1 | 130% (active) |
| Cc1ccc(NC(=O)Nc2cccc(C(F)(F)F)c2)nc1 | 129% (active) |
| CCOC(=O)C1(Cc2ccccc2C(F)(F)F)CCN(C(=O)c2cc(C)n(C)n2)CC1 | 131% (active) |

| Compound | activation (% of control) |
| --- | --- |
| CCOC(=O)c1cc(NC(=O)c2cccnc2)cc(C(=O)OCC)c1 | 96.5% (inactive) |
| CC(C)(C)C(=O)CSc1nc2ccccc2o1 | 150% (active) |
| O=C(Nc1ccccc1)c1nnsc1S(=O)(=O)c1ccc(Cl)cc1 | 90% (inactive) |
| CN1C=CC=C/C1=C1\SC(=S)N(Cc2ccccc2)C1=O | 104% (inactive) |
| O=C(NCc1ccccc1Cl)c1csc2c1CCCCC2 | 107% (inactive) |
| CC(=O)c1sc(NC(=O)CCCOc2ccccc2C)nc1C | 105% (inactive) |
| CC(NC(=O)Nc1ccccc1)C(c1cccs1)N1CCN(c2ccccc2)CC1 (stereo unspecified) | 87% (inactive) |
| O=C(Cc1c(F)cccc1Cl)Nc1ccc(-n2cnnn2)cc1 | 98.6% (inactive) |
| COc1ccc(C(=O)CSc2nnnn2C)c(OC)c1 | 107% (inactive) |
| CCn1c(/C=C/c2ccc([N+](=O)[O-])o2)nc2ccccc2c1=O | 182% (active) |
| Cc1ccc2nc3n(c(=O)c2c1)CCC3 | 106% (inactive) |
| CN(C)c1ccc(/C=N/NC(=O)c2ccc(Cn3cc(Br)cn3)o2)cc1 | 135% (active) |
| Cc1ccc(Nc2nc(-c3ccc(O)cc3O)cs2)nc1 | 143% (active) |
| COc1cc(OC)cc(-c2nc(=S)n3ccsc3n2)c1 | 108% (inactive) |
| Cc1cccc(S(=O)(=O)CC(=O)Nc2nc(-c3ccccc3)cs2)c1 | 105% (inactive) |
| N/C(=N\OC(=O)c1ccc([N+](=O)[O-])cc1)c1ccccn1 | 81.4% (inactive) |
| Cc1ccccc1OCCC(=O)OCC(=O)NC(C)c1ccccc1 (stereo unspecified) | 99.7% (inactive) |
| CCn1nnnc1SCC(=O)c1ccc(C)cc1C | 145% (active) |
| Cc1cc(NC(=O)Nc2ccccc2[N+](=O)[O-])no1 | 114% (inactive) |
| Cc1[nH][nH]c(=O)c1C(c1ccc2c(c1)OCO2)c1c(C)[nH][nH]c1=O | 101% (inactive) |
| NC(N)=N/N=C/c1ccc(Cl)c([N+](=O)[O-])c1 | 93.6% (inactive) |
| Cn1c(=N)n(CC(O)c2cccs2)c2ccccc21 (stereo unspecified) | 95.5% (inactive) |
| COC(=O)N/N=C/c1ccc(/C=N/NC(=O)OC)cc1 | 103% (inactive) |
